The source of these data is PubChem BioAssay.

The nature of this experiment: calcein-AM signal in unstimulated myeloma cells – cell-based, calcein-AM fluorescence, 48 h, PK04 Diversity Set, profiling panel (AID 1166).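 Further: cells grown under basal conditions without added stimulus; test concentration not given here.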 To be noted: RPMI8226 myeloma viability, higher = more signal.
For the compound `O=C1[C@H]2[C@H]3[C@H](O)[C@H](O)CC(=NO[C@@H]4O[C@H](CO)[C@@H](O)[C@H](O)[C@H]4O)[C@H]3CC[C@H]2C(=O)N1c1ccc(F)cc1F`, the z-score is -0.3.

As for `COC(=O)[C@@H]1CC[C@H](C)[C@@H](c2ccc(C)cc2)N1C(=O)c1ccc(C=NOC[C@H]2O[C@H](c3ccccc3)C=C[C@@H]2Oc2ccc(OC)cc2)cc1`, the z-score was -0.537.

With `COC(=O)CC=C[C@@H](C)[C@@H](C=NOC[C@@H](O)COCc1ccco1)OC`, the z-score is 0.598.

For `CC(C)(C)N1C(=O)[C@H]2[C@H]3[C@H](O)[C@H](O)CC(=NOC[C@@H](O)COCc4ccco4)[C@@H]3CC[C@H]2C1=O`, the z-score was -1.63.

On to `C#CCCCON=C1C[C@@H](O)[C@@H](O)[C@@H]2[C@@H]3C(=O)N(C[C@@H]4CCCO4)C(=O)[C@@H]3CC[C@H]12`, for which the z-score was 0.0556.

For the compound `CCOC(=O)[C@H](CC(C)C)NC(=O)CCC1CC(OC(=O)NCCc2ccc(F)cc2)CC2(CCCC(COC(=O)NCCOC)O2)O1` (stereo partly drawn), the z-score is 0.124.

On to `CCOC(=O)[C@H](Cc1ccccc1)NC(=O)CCC1CC(OC(=O)NCCc2ccc(F)cc2)CC2(CCCC(COC(=O)NCCC(C)C)O2)O1` (stereo partly drawn), for which the z-score is -0.364.

`CC(C)=CCCC(C)=CCON=C1C[C@@H](O)[C@@H](O)[C@@H]2[C@@H]3C(=O)N(C4CCCCC4)C(=O)[C@@H]3CC[C@H]12`: the z-score was -0.201.
